Measured values published in PubChem BioAssay AID485367 (National Center for Advancing Translational Sciences (NCATS), 2010).
Screen size: about 330,000 compounds; about 560 (0.17%) were called active. Roughly 1% stayed inconclusive and do not appear here. The sample holds actives, similar compounds and a random draw of the others, so the mix is not that of the screen. The call rests on the fitted dose curve; in most records, active means well fitted inhibition curve with a large enough effect; inconclusive means small, poorly fitted or top-dose-only effect, or effect the other way; inactive means flat fitted curve, though single readings scatter.

Target: ATP-dependent 6-phosphofructokinase (Trypanosoma brucei brucei) (UniProt O15648)
Experiment: qHTS Assay to Find Inhibitors of T. brucei phosphofructokinase; further: nearly all actives have a fitted effect of over 60% in size;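 on activity, negative = inhibition: 0% = uninhibited 1x PFK enzyme wells and -100% = no-enzyme wells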
Settings: T. brucei PFK, ADP-Glo luminescence; series mostly up to 57.5 µM; activity, negative = inhibition: at the top concentration
Procedure, shortened: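 ADP-Glo luminescence quantified ADP after 45 min at room temperature, with 1.25 nM T. brucei PFK, 0.1 mM ATP and 0.5 mM fructose-6-phosphate in pH 8.0 TEA buffer. qHTS titrations up to 57 µM; curves classified by quality.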
Potency means the concentration at half of the fitted maximal effect.

ATP-dependent 6-phosphofructokinase (Trypanosoma brucei brucei), sequence (O15648 whole entry, looked up): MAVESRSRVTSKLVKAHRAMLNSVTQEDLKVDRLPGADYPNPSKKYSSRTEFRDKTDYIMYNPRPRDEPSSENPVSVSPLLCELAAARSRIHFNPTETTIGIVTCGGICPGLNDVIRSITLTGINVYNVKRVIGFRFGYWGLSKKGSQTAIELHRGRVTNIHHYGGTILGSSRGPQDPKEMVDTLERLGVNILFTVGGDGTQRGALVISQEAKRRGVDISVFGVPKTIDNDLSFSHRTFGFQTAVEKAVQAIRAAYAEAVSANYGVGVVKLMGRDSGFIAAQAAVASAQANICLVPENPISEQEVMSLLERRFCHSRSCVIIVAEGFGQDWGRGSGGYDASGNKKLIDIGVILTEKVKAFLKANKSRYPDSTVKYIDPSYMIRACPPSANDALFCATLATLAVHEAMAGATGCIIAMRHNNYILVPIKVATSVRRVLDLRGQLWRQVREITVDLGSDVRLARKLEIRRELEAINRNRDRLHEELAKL

| SMILES | activity, negative = inhibition | Potency |
| --- | --- | --- |
| Nc1[nH][nH]c(=O)c1N=Nc1ccc2c(c1)OCO2 | 2.23% (inactive) | – |
| Cc1ccc(C(=O)COC(=O)c2cccc(N3C(=O)c4c(C)nc5ccccc5c4C3=O)c2)cc1C | -6.05% (inactive) | – |
| O=C(Nc1cc(C(F)(F)F)ccc1Cl)c1cc2nc3c(c(C(F)(F)F)n2n1)CCCC3 | -1.59% (inactive) | – |
| COCCN1C(=O)N(c2ccc(Cl)cc2)C(=O)C1CC(=O)Nc1cc(OC)cc(OC)c1 (stereo unspecified) | 3.53% (inactive) | – |
| O=C(C1CCN(c2nnc(-n3cccc3)s2)CC1)N1CCc2ccccc2C1 | -0.0102% (inactive) | – |
| FC(F)(F)C1CCCN(c2nsc3ccccc23)C1 (stereo unspecified) | – | 6.75 µM (active) |
| COc1ccc(C(=O)/C=C/c2ccc(-c3ccccc3)cc2)cc1CSCC(=O)O | -0.707% (inactive) | – |
| CCOc1ccc(/C=C/C(=O)N(CC)CC(=O)NCc2cccs2)cc1OC | 0.107% (inactive) | – |
| Cc1nn(Cc2ccc(Cl)c(Cl)c2)c(C)c1NC(=O)c1cc(C2CC2)on1 | – | 9.53 µM (active) |
| C=CCOc1ccc(/C=C/C(=O)OCC(=O)NC2CCCCCC2)cc1 | 1.83% (inactive) | – |
| O=S(=O)(NC1CCN(S(=O)(=O)c2ccc3c(c2)OCCO3)CC1)c1c(F)cccc1F | -4.77% (inactive) | – |
| CCCCC(CC(C)O)c1n[nH]c(=S)n1-c1ccccc1 (stereo unspecified) | 1.94% (inactive) | – |
| NC(=O)Nc1ccccc1C(=O)NCCc1ccccc1 | -28.3% (inactive) | – |
| CC1CCC(NC(=O)CN(C)S(=O)(=O)c2ccc3c(c2)c(=O)n(C)c(=O)n3C)CC1 (stereo unspecified) | 0.492% (inactive) | – |
| Cc1cccc(NC(=S)Nc2ccc3cn[nH]c3c2)c1 | 3.21% (inactive) | – |
| Cc1cc([N+](=O)[O-])nn1Cc1ccc(F)cc1 | -3.17% (inactive) | – |
| CC(NCC(=O)Nc1ccccc1C(=O)NC1CC1)c1ccccc1Cl (stereo unspecified) | 1.99% (inactive) | – |
| Cc1cc(C)cc(C(=O)N2CCN=C2SCc2ccc([N+](=O)[O-])cc2)c1 | 3.53% (inactive) | – |
| COc1cnc(SCc2ccc(Cl)c(Cl)c2)nc1Cl | – | 26.9 µM (active) |
| Cc1cccc(NS(=O)(=O)c2cc(Cl)ccc2Cl)n1 | -0.981% (inactive) | – |
| COc1cc(N2C(=O)CSC2=S)cc(OC)c1OC | -8.25% (inactive) | – |
